From PubChem
Compounds with a hit are over-represented: about 3.4% of the library has one in this group of screens.
GPR151 activ – activators of human GPR151, primary screen, cell-based, PathHunter beta-arrestin, luminescence | G-protein coupled receptor 151 (Homo sapiens), Q8TDV0 | hit rate 1% among 650,000 | activation, % at 11.2 µM | PathHunter beta-arrestin GPR151 cells | AID 1508602, 2020; in the data active = activation above about 4.9%;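 note: 0% = median of compound wells and 100% = cells with positive control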
TEAD-YAP block – TEAD-YAP interaction inhibition, primary screen, TEAD-YAP interaction inhibitor project, luminescence, HEK-TIYL cells; TEAD-Gal4/YAP UAS-luciferase luminescence; hit rate 1.4% among 640,000; inhibition, % at 9.12 µM; AID 1259422, 2018; in the data active = inhibition above about 32%;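 note: 0% = median of test compound wells and 100% = reference inhibitor wells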
MITF inh – MITF inhibitors, primary screen, biochemical, AlphaScreen, human. AID 1259374, 2018. inhibition, % at 2.6 µM. hit rate 0.91% among 650,000. Microphthalmia-associated transcription factor (Homo sapiens), O75030. AlphaScreen MITF homodimerization, bead proximity signal; in the data active = inhibition above about 50%;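 note: 0% = vehicle wells with protein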
Target sequence (O75030 whole entry, looked up): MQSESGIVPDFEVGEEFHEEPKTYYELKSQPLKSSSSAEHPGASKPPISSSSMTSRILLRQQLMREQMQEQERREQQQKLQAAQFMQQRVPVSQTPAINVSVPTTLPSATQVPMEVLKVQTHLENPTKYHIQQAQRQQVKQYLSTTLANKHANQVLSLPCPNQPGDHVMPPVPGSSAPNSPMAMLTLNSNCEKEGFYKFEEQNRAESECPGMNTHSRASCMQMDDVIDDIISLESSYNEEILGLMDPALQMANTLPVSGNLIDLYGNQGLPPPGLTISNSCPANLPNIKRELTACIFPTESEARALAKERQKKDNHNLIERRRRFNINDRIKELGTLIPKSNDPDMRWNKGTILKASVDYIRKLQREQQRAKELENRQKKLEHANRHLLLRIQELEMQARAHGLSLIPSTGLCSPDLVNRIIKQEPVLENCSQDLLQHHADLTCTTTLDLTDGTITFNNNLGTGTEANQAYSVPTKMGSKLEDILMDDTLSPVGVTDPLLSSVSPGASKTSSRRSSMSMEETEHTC
FBW7 act – FBW7 E3 ligase activators, primary screen, biochemical, AlphaScreen, human; F-box/WD repeat-containing protein 7 (Homo sapiens), Q969H0; AlphaScreen FBW7–phospho-cyclin E peptide binding, activator screen; normalized activity (activation), % at 26.1 µM; hit rate 0.13% among 650,000; AID 1259310, 2017; in the data active = normalized activity above about 1.9%;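 note: purified mutant Fbw7 with reduced substrate affinity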
MITF confirm – MITF inhibitors, retest of hits, confirmation, biochemical, AlphaScreen, triplicate; shares compounds with MITF inh; AlphaScreen MITF homodimerization, biotin/His-MITF beads; inhibition, % at 2.6 µM; hit rate 16% among 4,700; AID 1259372, 2018;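 active = inhibition above a cutoff derived from the DMSO control wells, cut at about 28% in these data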;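 note: 0% = MITF dimer wells with DMSO only; inhibitors lower the bead chemiluminescence by keeping MITF from dimerizing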
AlphaScreen DR – AlphaScreen optical interference compounds, dose response, counter-screen, biochemical, HTS | shares compounds with MITF inh | AlphaScreen optical interference counterscreen, cell-free | IC50, µM | hit rate 6% among 480 | AID 1259373, 2018; call rule not given here
AlphaScreen intf2 – AlphaScreen optical interference compounds, counter-screen for MITF inhibitor project, biochemical, triplicate | shares compounds with MITF inh | LysRS AlphaScreen counterscreen, signal interference | inhibition, % at 2.6 µM | hit rate 7.6% among 4,700;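 active = inhibition above a cutoff derived from the DMSO control wells, cut at about 30% in these data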
Numbers without * were called inactive; nt = no result shown.

SMILES	GPR151 activ	TEAD-YAP block	MITF inh	FBW7 act	MITF confirm	AlphaScreen intf2	others
c1csc(C2=NNC(c3ccncc3)=Nc3ccccc32)c1	1.3	8.7	71.0*	0.1	9.8	15.7
CCCCCC(C)(C)NC(=O)CN1CCOCC1	-0.1	-1.6	51.1*	0.0	11.1	7.7
COC(=O)c1ccc(NC(=O)CSc2n[nH]c(CNc3ccc(C)cc3)n2)cc1	-0.6	5.8	6.8	-0.2	nt	nt
COc1ccc(C[C@@H]2NC(=O)[C@H]3CN(C(=O)NC4CCCCC4)CCN3C2=O)cc1	0.6	6.9	73.4*	0.6	61.6*	-4.4	AlphaScreen DR=>6.48
CCc1c(C)nc2cc(-c3ccc(OC)c(OC)c3)nn2c1NCCO	0.0	-28.9	-2.4	-0.1	nt	nt
COc1ccc(CC(=O)NCCc2csc3nc(-c4ccc(C)cc4)nn23)cc1	0.1	-3.7	12.1	0.0	nt	nt
c1ccc(CN2CCN(Cc3cccnc3)CC2)nc1	0.4	0.0	74.1*	-0.2	-18.3	-0.7
CCCCNC(=O)/C(=C/c1ccc(OC)cc1)NC(=O)/C=C/c1ccccc1	-0.3	11.8	3.5	0.0	nt	nt
O=C(CNCc1cccnc1)Nc1ccccc1N1CCOCC1	0.2	-2.3	102.3*	0.3	-101.8	-4.0
CCOC(=O)c1cnc(-n2[nH]c3c(c2=O)CCCC3)[nH]c1=O	-2.3	8.2	88.2*	0.0	47.1*	63.9*
CC1CCC(N2CCN(Cc3ccccc3F)CC2)CC1 (stereo not drawn)	-1.3	7.3	63.1*	-0.2	-4.1	9.8
CN(C)CCOCCOc1cccc2ccccc12	-0.2	14.0	62.6*	-0.2	-1.2	-1.1
Clc1cccc(CN2CCN(C3CCCCCC3)CC2)c1	-0.5	1.0	68.6*	-0.1	-4.8	-5.5
COc1ccc(-c2cn3cc(C)ccc3n2)cc1OC	-8.3	-4.9	4.4	0.1	nt	nt
CCCNC(=O)c1cc(N2CCN(Cc3ccc4c(c3)OCO4)CC2)nc2ccccc12	0.3	-9.0	-3.6	-0.2	nt	nt
O=C1c2c(O)cc(O)cc2O[C@H](c2ccc(O)c(O)c2)[C@H]1O	1.2	-12.6	-0.5	-0.2	nt	nt
O=C1c2cccnc2C(=O)N1c1ccccc1F	0.8	0.5	56.8*	-0.4	18.6	30.9*
COc1ccc(OC)c(CN2CCC(N3CCCCC3)CC2)c1	0.0	8.3	52.3*	-0.1	9.7	8.6
COC(=O)COc1cccc2c(=O)n(CC(=O)Nc3ccc4c(c3)OCCO4)ccc12	0.3	2.5	6.3	-0.1	nt	nt
COc1ccc(Nc2cc(NCCCN3CCOCC3)ncn2)cc1	-0.5	9.2	3.8	-0.1	nt	nt
O=S(=O)(Nc1ccc(F)cc1)c1ccc(NS(=O)(=O)c2ccc3c(c2)OCCO3)cc1	1.9	0.4	1.2	-0.1	nt	nt
CC(C)CCNC(=O)CN(C(=O)c1snc(C(N)=O)c1N)c1ccc(F)cc1	0.3	-6.6	4.5	-0.2	nt	nt
Cc1cc2c(c(=O)[nH]1)C(=O)O/C2=C\c1ccc(C)o1	-0.6	-0.7	54.9*	-0.7	70.3*	6.6	AlphaScreen DR=>6.86
O=C(Cc1cn(-c2ccc(Oc3ccccc3)nn2)c2ccccc12)NCCOc1ccccc1	2.7	-11.9	13.6	0.1	nt	nt
Cc1occc1C(=O)N/N=C/C=C/c1ccco1	-0.4	-60.3	80.0*	-0.2	44.1*	-17.2	AlphaScreen DR=>6.48
SMILES	GPR151 activ	TEAD-YAP block	MITF inh	FBW7 act	MITF confirm	AlphaScreen intf2	others
COc1ccc(OC)c(CN(CCCN(C)C)CCCN(C)C)c1	0.2	-7.2	59.5*	0.0	-11.4	-5.8
CN(C)C(=O)c1ccc(NCCC(=O)c2cccs2)cc1	-6.2	-33.1	18.4	0.2	nt	nt
COC(=O)c1ccccc1NC(=O)CSc1ccc(Cl)cc1	-0.2	1.3	7.4	-0.1	nt	nt
O=C(O)COc1ccc(/C=C2/SC(=S)NC2=O)cc1Cl	-1.4	7.7	16.6	0.8	nt	nt
Cc1cc(C(=O)N/N=C/c2c(F)cccc2Cl)c(C)o1	-3.8	-18.7	0.0	-0.1	nt	nt
CCOC(=O)c1c(N)nn2c3ccccc3n(C)c12	0.9	-24.4	63.8*	0.0	10.6	17.7
COCCCNCCCCOc1c(Cl)cc(C)cc1Br	0.4	14.7	58.3*	0.0	5.3	10.1
CC(C)(C)c1ccc(/C=C/C(=O)N2CCC(C(N)=O)CC2)cc1	0.5	-12.8	65.3*	-0.1	-6.0	-10.4
COc1cc(NC(=O)c2ccc(-c3ccc(C(=O)N4CCN(C)CC4)cc3)s2)cc(OC)c1OC	2.8	6.3	11.6	0.4	nt	nt
O=[N+]([O-])c1ccccc1S(=O)(=O)N1CCN(Cc2ccccc2C(F)(F)F)CC1	-1.3	6.0	60.5*	0.0	8.5	12.5
O=C(CSCC(=O)Nc1ccc2c(c1)oc1ccccc12)Nc1ccccc1	1.4	-9.7	-18.4	0.8	nt	nt
COc1ccc(NS(=O)(=O)c2ccc3c(c2)OCCO3)c(OC)c1	0.5	9.0	84.7*	0.0	-1.8	-1.7
CC1=CC(C)(C)Nc2ccc(OC(=O)CCN3C(=O)c4ccccc4C3=O)cc21	-0.4	-22.1	10.9	-0.4	nt	nt
Cc1ccc(-c2csc3nc(CNCCN(C)C)[nH]c(=O)c23)cc1	3.1	0.2	95.6*	-0.8	16.2	83.4*
Nc1ncnc(Nc2ccc(N=Nc3ccccc3)cc2)c1[N+](=O)[O-]	0.3	3.3	16.8	0.1	nt	nt
CC(C)(C)c1ccc(C2=NS(=O)(=O)c3ccccc3N2)cc1	-0.1	-64.2	11.0	0.0	nt	nt
O=C(NCCO)/C(=C/c1cccc([N+](=O)[O-])c1)NC(=O)c1cccc(Br)c1	0.8	0.3	3.9	0.1	nt	nt
O=[N+]([O-])c1cc([N+](=O)[O-])c2cc[nH]c2c1	0.1	-1.9	69.1*	-0.1	0.2	3.6
COc1ccc(OC)c(CN2CCN(Cc3ccccc3F)CC2)c1	1.5	-6.2	77.1*	-0.3	-4.1	-1.7
CN1CCN(CC(O)COc2cccc3ccccc23)CC1 (stereo not drawn)	-0.5	9.8	8.8	0.1	nt	nt
CCOC(=O)c1sc(NC(=O)c2sc3nc4c(C)cccc4cc3c2N)nc1C	1.9	-10.2	-3.0	-0.1	nt	nt
COc1cc2cc3c(N)c(C(=O)Nc4sc(C)c(C)c4C#N)sc3nc2cc1OC	1.2	-0.5	62.3*	-0.2	70.1*	22.4	AlphaScreen DR=>6.48
O=[N+]([O-])c1ccc(OCCNCc2ccco2)cc1	-2.1	-9.7	56.2*	0.0	-13.8	-5.1
O=C(CN1CCC(NC(=O)c2ccccc2F)CC1)Nc1ccc2c(c1)OCO2	2.8	13.9	4.9	-0.1	nt	nt
COc1ccc(S(=O)(=O)Nc2ccccc2SC)cc1C	1.4	-7.4	-5.9	0.1	nt	nt
Cc1ccc(C(C)(C)C)c(OCCN2CCOCC2)c1	-0.7	0.9	64.8*	0.0	6.5	5.3
CCOC(=O)c1c(NC(=O)CSc2nnc(CNC(=O)c3ccccc3F)n2-c2ccc(OCC)cc2)sc2c1CCC2	1.2	1.0	8.4	0.1	nt	nt
CC1(C)CC(=O)C(C=NCc2cccc(F)c2)=C(O)C1	1.2	5.2	6.2	0.0	nt	nt
O=C1N[C@@H](CSCc2ccccc2)C(=O)N2CCN(C(=O)NC3CCCCC3)C[C@H]12	4.0	9.2	64.9*	-0.3	71.9*	-3.6	AlphaScreen DR=>6.48
